Activity calls are given as the source filed them. Calls follow the shape of the dose curve; as a rule, active = well fitted activation curve with a large enough effect in the repeat runs; inconclusive = weak or mixed curves; inactive = flat fitted curve, though single readings scatter.
experiment: A CellTox Green Cytotoxicity Assay to monitor cytotoxicity in HepG2 cells - 0 hour (AID 1224882); settings: CellTox Green fluorescence; series mostly up to 76.8 µM; cytotoxicity: at the top concentration; also: nearly all actives have a fitted effect of over 35% in size
From the text: National Center for Advancing Translational Sciences [NCATS]
NIH Chemical Genomics Center [NCGC]
U.S. Environmental Protection Agency [EPA]
National Institutes of Environmental Health Sciences [NIEHS]
National Toxicology Program [NTP]
Cell-based models are critical for drug discovery. Determining the natural cytotoxic effects resulting from test compounds is an essential research activity. A CellTox Green Cytotoxicity Assay to monitor cytotoxicity in real time of continues cell culture during 40 hours of the compound treatment was used to screen Tox21 10K library compounds in HepG2 cells. CellTox Green Cytotoxicity Assay is a nonlytic, homogeneous, biofluorescent method to measure cytotoxicity in cell culture after experimental manipulation. The assay system uses a proprietary asymmetric cyanine dye that is excluded from viable cells but preferentially stains the dead cell's DNA. […] Viable cells produce no appreciable increases in fluorescence. Therefore, the fluorescence signal produced by the binding interaction with dead cell DNA is proportional to cytotoxicity.
The mixture of HepG2 cell suspension and reagents were dispensed at 600cells/6 ul/well in 1536-well tissue culture treated black solid bottom plates using a Multidrop dispenser. After the assay plates were incubated at a 37 C/5% CO2 incubator for 5 hours, 23 nL of compounds dissolved in DMSO, positive and negative controls was transferred to the assay plate by a pintool work station. The plates were incubated at 37 C for 40 hours. The fluorescence intensity were measured at 0h, 8h, 16h, 24h, 32h and 40h time points using ViewLux plate reader during compound treatment.
% is scaled to controls: 0 for no effect and ±100 for the full control effect; potency is read from the fitted curve at half-maximal effect.

Compound | cytotoxicity | Potency
CCCCCCCN | 0.603% (inactive) | –
CCN(CC)CCOC(=O)C(c1ccccc1)C1CCCCC1 (stereo not given) | -1.17% [at 35.3 µM] (inactive) | –
C=C1[C@H]2CC[C@@H]3[C@H]2C(C)(C)CCC[C@]13C | -0.842% (inactive) | –
Cc1ccccc1S(=O)(=O)O | 1.16% (inactive) | –
CCO[C@H](Cc1ccc(OCCc2ccc(OS(C)(=O)=O)cc2)cc1)C(=O)O | -8.33% [at 35.3 µM] (inactive) | –
O=C1CCC(=O)O1 | -0.211% (inactive) | –
CC(C)CC(=O)C1C(=O)c2ccccc2C1=O | 0.39% (inactive) | –
Nc1ccc(N)c2c1C(=O)c1ccccc1C2=O | -21% (inactive) | –
C[Si](C)(CCCN)O[Si](C)(C)CCCN | -4.4% (inactive) | –
Nc1ccccc1S(=O)(=O)c1ccccc1 | -14.4% (inactive) | –
NCCCN1CCOCC1 | 4.53% (inactive) | –
CN(C)CCN(Cc1ccccc1)c1ccccn1 | 1.33% [at 35.3 µM] (inactive) | –
O=[N+]([O-])c1cccc(S(=O)(=O)O)c1 | 5.33% (inactive) | –
O=C1OC(CN2CCOCC2)CN1/N=C/c1ccc([N+](=O)[O-])o1 (stereo not given) | 0.357% [at 35.3 µM] (inactive) | –
COCCCN1CCC(NC(=O)c2cc(Cl)c(N)c3c2OCC3)CC1 | -6.49% [at 35.3 µM] (inactive) | –
CC(C)(C)Cl | 0.0654% (inactive) | –
CC(C)=CCC/C(C)=C/CC/C(C)=C/CO | -4.6% (inactive) | –
O=C1C(O)=C(O)C(=O)C(O)=C1O | -1.11% [at 35.3 µM] (inactive) | –
Cc1cccc(C)c1OCC(=O)N[C@@H](Cc1ccccc1)[C@@H](O)C[C@H](Cc1ccccc1)NC(=O)[C@H](C(C)C)N1CCCNC1=O | -7.43% [at 35.3 µM] (inactive) | –
NCc1ccccc1Sc1ccccc1CO | 2.29% [at 35.3 µM] (inactive) | –

Compound | cytotoxicity | Potency
N=c1ccn2c(n1)O[C@H]1[C@H](O)[C@@H](CO)O[C@H]12 | 6.14% (inactive) | –
CCCCCCCC/C=C\CCCCCCCC(=O)OCC | 6.42% (inactive) | –
Nc1cccc([N+](=O)[O-])c1 | 0.646% (inactive) | –
COC(=O)C1=C(C)NC(COC(N)=O)=C(C(=O)OC(C)C)C1c1cccc(Cl)c1Cl (stereo not given) | 2.92% [at 35.3 µM] (inactive) | –
COc1ccc(S(=O)(=O)N2C(=O)[C@@](c3ccccc3OC)(N3C[C@H](O)C[C@H]3C(=O)N(C)C)c3cc(Cl)ccc32)c(OC)c1 | -2.15% (inactive) | –
CCCCC/C=C\C/C=C\CCCCCCCC(=O)NC(C)c1ccccc1 (stereo not given) | -4.48% [at 35.3 µM] (inactive) | –
COS(=O)(=O)C(F)(F)F | 1.1% (inactive) | –
C1CCCNCCC1 | -1.96% (inactive) | –
C=C(C)C(=O)OCC | -1.47% (inactive) | –
CCCCCCCCO[C@@H]1O[C@H](CO)[C@@H](O)[C@H](O)[C@H]1O | 1.72% (inactive) | –
NC(=O)C(c1ccccc1)(c1ccccc1)[C@@H]1CCN(CCc2ccc3c(c2)CCO3)C1 | – | 23.9 µM (active)
CC(=O)[O][Al][O]C(C)=O | -0.986% (inactive) | –
OC(C#CCN1CCCC1)(c1ccccc1)c1ccccc1 | -0.247% [at 35.3 µM] (inactive) | –
NS(=O)(=O)c1ccc(N2CCCCS2(=O)=O)cc1 | 5.3% [at 35.3 µM] (inactive) | –
CCCCC(CC)COC(=O)COc1ccc(Cl)cc1Cl (stereo not given) | 0.841% (inactive) | –
CC(CC=O)c1ccccc1 (stereo not given) | 0.853% (inactive) | –
C#C[C@]1(O)CC[C@H]2[C@@H]3CCc4cc(OC5CCCC5)ccc4[C@H]3CC[C@@]21C | 2.01% [at 35.3 µM] (inactive) | –
C=CC(=O)OCCOCCOC(=O)C=C | 5.97% (inactive) | –
C=C1C(=C/C=C2\CCC[C@]3(C)[C@@H]([C@H](C)/C=C/[C@@H](O)C4CC4)CC[C@@H]23)C[C@@H](O)C[C@@H]1O | -0.137% [at 35.3 µM] (inactive) | –
Cc1cc(C(=O)O)ccc1[N+](=O)[O-] | 1.45% (inactive) | –

From PubChem BioAssay (Tox21)
